Results filed as inconclusive are left out. Activity calls are given as the source filed them. Rule for the calls: active = hit-call score of the fitted dose curve at least 0.9, where 1 is the maximum; inconclusive = response in the unintended direction; inactive = score below 0.9.
Experiment: CCTE_Shafer_MEA_acute_LDH: CCTE's Lactate Dehydrogenase Assay for Cytotoxicity in the Neural Acute Assay, Shafer Lab (AID 2284086);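 note: active means LDH release rises above DMSO vehicle level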
Method in brief: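 Medium from rat cortical neuron MEA cultures sampled right after the 40 min compound-exposure recording; released LDH measured by absorbance at 490 nm. Analyzed as signal gain relative to DMSO.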
In the case of CCCN(CCC)N=O, the outcome is reported as “inactive”.
In the case of CCC(C)(CC)c1cc(NC(=O)c2c(OC)cccc2OC)on1, the outcome is reported as “inactive”.
In the case of c1ccc(-c2ccccc2)cc1, the outcome is reported as “inactive”.
For Clc1ccc(C(Cl)(Cl)Cl)cc1, the outcome was “inactive”.
With CCC(C)c1cc([N+](=O)[O-])cc([N+](=O)[O-])c1O (stereo unspecified) the outcome was “inactive”.
For ClC1=C(Cl)[C@]2(Cl)[C@@H]3[C@@H]4C[C@@H]([C@H]5O[C@@H]45)[C@@H]3[C@@]1(Cl)C2(Cl)Cl, the outcome was “inactive”.
For CC#Cc1cc(C)nc(Nc2ccccc2)n1, the outcome was “inactive”.
With CCCCCCCCCc1ccc(O)cc1 the outcome was “inactive”.
With CN(C)CCO the outcome was “inactive”.
In the case of CCSC(=O)N(CC)C1CCCCC1, the outcome is reported as “inactive”.
In the case of ClC(Cl)=C(c1ccc(Cl)cc1)c1ccc(Cl)cc1, the outcome is reported as “inactive”.
With O=C(N[C@H]1CN2CCC1CC2)c1cc2ccoc2cn1 the outcome was “inactive”.
With Nc1ccc(-c2ccc(N)cc2)cc1 the outcome was “inactive”.
In the case of C=CC(N)=O, the outcome is reported as “inactive”.
In the case of CCC(C)(c1ccc(O)cc1)c1ccc(O)cc1, the outcome is reported as “inactive”.
For CO/C=C(/C(=O)OC)c1ccccc1COc1cccc(C(F)(F)F)n1, the outcome was “inactive”.
With COc1ccc(O)c(C(C)(C)C)c1 the outcome was “inactive”.
With O=C(O)C(F)(F)C(F)(F)C(F)(F)C(F)(F)C(F)(F)F the outcome was “inactive”.
In the case of ClC1=C(Cl)[C@]2(Cl)[C@@H]3[C@@H](Cl)[C@H]4O[C@H]4[C@@H]3C1(Cl)C2(Cl)Cl, the outcome is reported as “inactive”.
For CC(C)C(=O)OCC(C)(C)C(OC(=O)C(C)C)C(C)C (stereo unspecified), the outcome was “inactive”.
With CCCCCCCCCC[N+](C)(C)CCCCCCCCCC the AC50 was 31.3 µM (active).

Reference: PubChem BioAssay (EPA / NIEHS)
